The values below come from PubChem BioAssay.

A short description of assay [1]: rapamycin-like changes in RPL19A-GFP expression – cell-based, S. cerevisiae, multiplex flow cytometry, primary screen (AID 1862; in the data active = percent of DMSO control GFP below about 86%;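 note: lower values mimic rapamycin by blocking the RPL19A rise seen in DMSO cells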). Conditions: S. cerevisiae RPL19A-GFP strain, flow cytometry fluorescence, 3 h; at 10 µM; stronger effect = lower value.
The nature of assay [2]: TOR pathway GLN3 branch reporter MEP2-GFP changes – S. cerevisiae, multiplex flow cytometry, primary screen (AID 1867;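 active = GFP response, as percent of the DMSO control, above the screen-wide mean plus 3 SD, about 139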;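 note: median GFP channel fluorescence of barcode-gated MEP2-GFP cells measured by flow cytometry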). Conditions: S. cerevisiae MEP2-GFP strain, 3 h, at 10 µM, stronger effect = higher value, 100% means same as DMSO wells.
Assay [3] is described as follows: TOR pathway RTG branch CIT2 reporter changes – S. cerevisiae, GFP fusion, multiplex flow cytometry, primary screen (AID 1870).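 Note: barcoded CIT2-GFP strain pooled with four other GFP strains with rapamycin as positive control; median GFP fluorescence per well over plate mean of DMSO wells so 100% = DMSO.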 Conditions: S. cerevisiae CIT2-GFP expression, 3 h, at 10 µM, stronger effect = higher value. Background: A flow cytometer gives signals particle by particle.
Assay [4] can be described thus: TOR pathway LAP4-GFP level changes – S. cerevisiae, multiplex flow cytometry, primary screen (AID 1873;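 active = GFP signal, as percent of the solvent control, above the screen mean plus 3 SD, about 149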). Conditions: S. cerevisiae LAP4-GFP expression, 3 h, at 10 µM, stronger effect = higher value.
A short description of assay [5]: yeast AGP1-GFP level changes, GLN3 branch – cell-based, multiplex flow cytometry, S. cerevisiae, primary screen (AID 1887;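 active = GFP signal above the screen-wide mean plus 3 SD, that is over about 124.5% of the solvent control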;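 note: AGP1-GFP fusion strain of S. cerevisiae within a five-strain barcoded multiplex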). Conditions: 3 h, at 10 µM, stronger effect = higher value.
Assay [6] is described as follows: reduced mouse 2C T cell binding to pMHC/ICAM-1 vesicles – MLPCN validation set, flow cytometry, LFA-1/ICAM-1 modulator project, pilot screen (AID 2523;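 active = response below a set limit, under 55% cells CD8-positive and vesicle-bound, and CD8 cells' 90th-percentile brightness under 279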;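 for vesicle binding response: mean PE anti-B7-1 fluorescence of CD8+ cells relative to row control; 100% = QL9-loaded vesicles with DMSO vehicle in the same plate row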). Conditions: 2C mouse CD8+ T cells, at 7 µM, stronger effect = lower value; double positive events: measured here: CD8+/vesicle+ event percentage.
The target in assay [7] is Integrin beta-1 (Homo sapiens) + Integrin alpha-4 (Homo sapiens) (UniProt P13612+P05556). Kind of assay: alpha4beta1 integrin LIBS antibody binding reduction – U937 cells, HUTS-21 mAb, flow cytometry, validation set, VLA-4 allosteric modulator project, pilot screen (AID 2674;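 active = inhibition above 50%, about 3 SD of the validation set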;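 note: antibody binding induced by the VLA-4 ligand LDV present at three times its Kd; 0% = LDV ligand with antibody and no compound and 100% = antibody without LDV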). Conditions: HUTS-21 LIBS mAb binding, at 6.7 µM, stronger effect = higher value, binding induced by LDV ligand.

A short description of assay [8]: calorie-restriction mimetic ROS inhibitors, yeast – validation compound set, pilot screen (AID 2706;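 active = superoxide response below 65% of plate, a cut near 3 SD across the whole screen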;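 note: yeast exposed to compound for one week at 30 degrees C before staining; 100% = mean of all compound wells on the same plate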). Conditions: S. cerevisiae aging, superoxide DHE fluorescence; at 10 µM, stronger effect = lower value.
Assay [9] has as its target Beta-adrenergic receptor kinase 1 (Homo sapiens) (UniProt P25098). Kind of assay: GRK2 binders displacing RNA aptamer, biochemical, validation, human GRK2, bead flow cytometry (AID 488806;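 active = aptamer binding inhibition above 30%, about 3 SD of noise from non-fluorescent compounds; inactive = inhibition at or below 30%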). Conditions: bead-bound GRK2, FAM-aptamer displacement, at 10 µM, stronger effect = higher value.
In assay [10] the target is AP-2 complex subunit beta (Homo sapiens) (UniProt P63010). Kind of assay: beta-arrestin/AP2 interaction blockers – biochemical, validation set, GST-AP2 beads, flow cytometry, pilot screen (AID 504541;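 active = inhibition above 54%, about 3 SD of non-fluorescent compounds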;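 note: AP2 carries R879A mutation and is captured from E. coli lysate; bead-bound FITC arrestin peptide fluorescence measuring arrestin peptide binding to AP2; 0% = DMSO wells and 100% = excess unlabeled arrestin peptide control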). Conditions: FITC arrestin peptide, at 10 µM, stronger effect = higher value, AP2 beta2 appendage fragment, R879A mutant.
The nature of assay [11]: cytosolic pH regulators acting via V-ATPase – S. cerevisiae, pHLuorin, HTS validation (AID 504600; in the data active = response above about 15%;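 note: plate controls were DMSO for no effect and reference compound for full effect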). Conditions: V-ATPase proton transport, at 10 µM, stronger effect = higher value.
The test system of assay [12] is anti-desmoglein-3 scFv antibody binding to human DSG3. Kind of assay: blockers of pathogenic pemphigus antibody–desmoglein-3 binding – biochemical, validation compound set, bead-based, flow cytometry, pilot screen (AID 588368;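 active = binding below the plate cutoff, the plate median minus 3 SD, with a reading above zero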;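 note: signal is the median channel fluorescence of bead-bound GFP antibody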). Conditions: Protein G beads, DSG3-Fc, scFv-GFP binding, at 10 µM, stronger effect = lower value.
Assay [13] is described as follows: Nile Red efflux blockade in pump-expressing yeast – validation compound set, multiplex, phenotypic, pilot screen (AID 588506;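 active = efflux inhibition above 0.42, the validation set average plus 4 SD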;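 note: Nile Red retained in cells so higher fluorescence means more efflux inhibition; 0 = negative control wells and 1 = enniatin B 25 µM full block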). Conditions: S. cerevisiae pump-expressing triplex, Nile Red efflux flow cytometry; at 10 µM; stronger effect = higher value; the pumps come from Candida albicans.
In assay [14] the target is ATP-binding cassette sub-family B member 6 (Homo sapiens) (UniProt Q9NP58). Kind of assay: blockers of ABCB6-driven porphyrin uptake – K562-ABCB6 cells, flow cytometry, validation set, pilot screen (AID 588550;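 active = inhibition above the screen-wide mean plus 3 SD, about 51%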;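 note: 0% = DMSO wells and 100% = benzethonium chloride 70 µM positive control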). Conditions: K562-ABCB6 porphyrin accumulation, 1 h, at 10 µM, stronger effect = higher value.
A short description of assay [15]: AML differentiation inducers, ER-HoxA9 marrow cells – cell-based, GFP/MAC1 double positive, flow cytometry, validation set, primary screen (AID 588685;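 active = differentiation response of at least 50%, scaled between solvent and reference control, from cells with both markers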;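 note: compound exposure lasts four days before antibody staining and flow analysis; 0% = DMSO wells and 100% = 5 µM fulvestrant positive control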). Conditions: stronger effect = higher value, normalized: vehicle 0, fulvestrant 100.

Inconclusive results are not listed. Activity calls are given as the source filed them.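 Rule for the calls, unless noted: active = percent response above a set limit, the screen-wide mean plus 3 SD (cut at about 130% in these data); inactive = the rest.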

Chain of AP-2 complex subunit beta (Homo sapiens) (P63010 whole entry, looked up, the tested form may be a part, one chain of several): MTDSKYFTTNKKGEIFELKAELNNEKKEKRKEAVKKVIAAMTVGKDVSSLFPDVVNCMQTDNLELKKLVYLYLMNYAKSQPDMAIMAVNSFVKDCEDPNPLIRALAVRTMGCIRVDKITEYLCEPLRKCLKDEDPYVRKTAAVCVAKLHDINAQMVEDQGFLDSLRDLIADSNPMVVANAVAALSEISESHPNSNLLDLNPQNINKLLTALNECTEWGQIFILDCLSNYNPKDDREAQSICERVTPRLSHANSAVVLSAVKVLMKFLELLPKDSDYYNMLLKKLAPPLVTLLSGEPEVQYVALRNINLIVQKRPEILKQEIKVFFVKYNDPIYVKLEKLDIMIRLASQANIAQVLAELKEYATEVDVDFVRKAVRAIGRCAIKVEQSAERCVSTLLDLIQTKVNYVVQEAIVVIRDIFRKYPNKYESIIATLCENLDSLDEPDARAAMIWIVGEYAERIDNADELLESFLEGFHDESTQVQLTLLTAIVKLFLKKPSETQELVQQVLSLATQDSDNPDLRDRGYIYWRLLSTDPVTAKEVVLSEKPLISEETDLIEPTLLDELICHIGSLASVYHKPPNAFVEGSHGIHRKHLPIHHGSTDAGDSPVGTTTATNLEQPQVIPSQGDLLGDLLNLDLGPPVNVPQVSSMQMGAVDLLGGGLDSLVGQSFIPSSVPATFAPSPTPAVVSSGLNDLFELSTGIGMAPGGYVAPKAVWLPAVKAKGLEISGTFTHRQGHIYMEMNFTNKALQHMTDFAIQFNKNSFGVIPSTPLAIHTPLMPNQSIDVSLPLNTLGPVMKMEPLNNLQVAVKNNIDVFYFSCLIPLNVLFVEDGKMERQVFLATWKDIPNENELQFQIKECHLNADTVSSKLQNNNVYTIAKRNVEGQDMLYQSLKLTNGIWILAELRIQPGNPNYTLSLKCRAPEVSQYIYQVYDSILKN
Chain of Beta-adrenergic receptor kinase 1 (Homo sapiens) (P25098 whole entry, looked up): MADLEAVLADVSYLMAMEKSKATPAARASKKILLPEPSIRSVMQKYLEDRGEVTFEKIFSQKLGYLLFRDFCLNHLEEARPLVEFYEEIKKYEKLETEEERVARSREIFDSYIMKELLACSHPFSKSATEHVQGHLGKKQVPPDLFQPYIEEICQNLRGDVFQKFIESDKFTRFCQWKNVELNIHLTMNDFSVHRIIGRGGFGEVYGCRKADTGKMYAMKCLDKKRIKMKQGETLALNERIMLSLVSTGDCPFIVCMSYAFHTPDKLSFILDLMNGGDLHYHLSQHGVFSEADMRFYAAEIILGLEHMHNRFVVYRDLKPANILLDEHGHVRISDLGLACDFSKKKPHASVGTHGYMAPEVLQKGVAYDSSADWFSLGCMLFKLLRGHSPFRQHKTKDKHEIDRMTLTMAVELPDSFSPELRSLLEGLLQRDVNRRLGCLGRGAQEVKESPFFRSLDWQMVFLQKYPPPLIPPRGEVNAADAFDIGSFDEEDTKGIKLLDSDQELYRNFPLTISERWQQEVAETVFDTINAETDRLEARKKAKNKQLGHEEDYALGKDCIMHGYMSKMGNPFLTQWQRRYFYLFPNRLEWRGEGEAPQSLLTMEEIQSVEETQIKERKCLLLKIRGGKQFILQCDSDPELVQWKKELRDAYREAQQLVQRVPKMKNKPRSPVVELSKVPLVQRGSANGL
Chain of Integrin beta-1 (Homo sapiens) + Integrin alpha-4 (Homo sapiens) (P05556 whole entry, looked up): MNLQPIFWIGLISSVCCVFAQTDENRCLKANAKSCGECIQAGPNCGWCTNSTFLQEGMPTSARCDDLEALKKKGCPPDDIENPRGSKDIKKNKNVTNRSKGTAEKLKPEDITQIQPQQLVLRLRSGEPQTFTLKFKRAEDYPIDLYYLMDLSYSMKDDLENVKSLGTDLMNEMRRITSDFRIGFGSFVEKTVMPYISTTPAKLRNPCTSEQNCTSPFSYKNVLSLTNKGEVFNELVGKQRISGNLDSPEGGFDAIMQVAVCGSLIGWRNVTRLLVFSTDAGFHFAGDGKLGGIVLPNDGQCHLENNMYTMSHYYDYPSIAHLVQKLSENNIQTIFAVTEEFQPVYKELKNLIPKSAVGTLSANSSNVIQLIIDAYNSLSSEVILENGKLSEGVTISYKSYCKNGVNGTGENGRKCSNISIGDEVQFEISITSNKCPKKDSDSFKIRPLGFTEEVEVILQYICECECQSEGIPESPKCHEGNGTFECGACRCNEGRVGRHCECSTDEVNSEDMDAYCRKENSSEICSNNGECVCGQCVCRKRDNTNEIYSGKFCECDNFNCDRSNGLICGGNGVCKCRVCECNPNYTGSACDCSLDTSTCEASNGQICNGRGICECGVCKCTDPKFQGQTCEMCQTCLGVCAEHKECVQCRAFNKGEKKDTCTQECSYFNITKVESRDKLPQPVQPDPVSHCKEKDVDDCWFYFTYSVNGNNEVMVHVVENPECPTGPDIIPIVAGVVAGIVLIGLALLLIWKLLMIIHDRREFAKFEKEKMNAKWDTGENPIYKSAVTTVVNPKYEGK
Chain of Integrin beta-1 (Homo sapiens) + Integrin alpha-4 (Homo sapiens) (P13612 whole entry, looked up): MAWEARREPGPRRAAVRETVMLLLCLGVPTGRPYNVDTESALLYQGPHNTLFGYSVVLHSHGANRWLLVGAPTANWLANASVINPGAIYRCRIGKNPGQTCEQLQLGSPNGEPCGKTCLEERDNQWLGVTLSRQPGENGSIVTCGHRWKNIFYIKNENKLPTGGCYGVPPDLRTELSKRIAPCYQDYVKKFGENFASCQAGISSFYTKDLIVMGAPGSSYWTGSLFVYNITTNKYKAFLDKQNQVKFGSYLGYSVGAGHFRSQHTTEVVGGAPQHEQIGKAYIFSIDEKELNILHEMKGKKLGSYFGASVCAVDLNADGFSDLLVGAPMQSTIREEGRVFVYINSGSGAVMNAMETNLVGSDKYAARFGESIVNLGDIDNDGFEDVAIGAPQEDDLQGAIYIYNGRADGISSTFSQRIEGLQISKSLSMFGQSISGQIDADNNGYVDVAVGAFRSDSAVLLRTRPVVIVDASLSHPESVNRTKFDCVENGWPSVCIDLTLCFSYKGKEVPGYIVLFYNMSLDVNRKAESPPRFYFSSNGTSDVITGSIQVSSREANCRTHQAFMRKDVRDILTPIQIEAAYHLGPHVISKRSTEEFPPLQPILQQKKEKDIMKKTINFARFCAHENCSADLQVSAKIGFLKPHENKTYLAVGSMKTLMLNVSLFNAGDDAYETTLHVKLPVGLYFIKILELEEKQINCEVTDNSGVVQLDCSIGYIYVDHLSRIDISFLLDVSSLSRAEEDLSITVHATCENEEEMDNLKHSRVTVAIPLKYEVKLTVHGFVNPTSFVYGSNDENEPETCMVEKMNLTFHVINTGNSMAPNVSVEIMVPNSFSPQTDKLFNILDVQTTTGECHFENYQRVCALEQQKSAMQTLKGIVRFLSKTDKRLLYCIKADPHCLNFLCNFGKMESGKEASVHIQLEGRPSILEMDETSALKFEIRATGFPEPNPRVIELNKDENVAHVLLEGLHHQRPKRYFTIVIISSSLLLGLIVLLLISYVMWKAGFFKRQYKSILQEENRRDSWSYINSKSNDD
Chain of ATP-binding cassette sub-family B member 6 (Homo sapiens) (Q9NP58 whole entry, looked up): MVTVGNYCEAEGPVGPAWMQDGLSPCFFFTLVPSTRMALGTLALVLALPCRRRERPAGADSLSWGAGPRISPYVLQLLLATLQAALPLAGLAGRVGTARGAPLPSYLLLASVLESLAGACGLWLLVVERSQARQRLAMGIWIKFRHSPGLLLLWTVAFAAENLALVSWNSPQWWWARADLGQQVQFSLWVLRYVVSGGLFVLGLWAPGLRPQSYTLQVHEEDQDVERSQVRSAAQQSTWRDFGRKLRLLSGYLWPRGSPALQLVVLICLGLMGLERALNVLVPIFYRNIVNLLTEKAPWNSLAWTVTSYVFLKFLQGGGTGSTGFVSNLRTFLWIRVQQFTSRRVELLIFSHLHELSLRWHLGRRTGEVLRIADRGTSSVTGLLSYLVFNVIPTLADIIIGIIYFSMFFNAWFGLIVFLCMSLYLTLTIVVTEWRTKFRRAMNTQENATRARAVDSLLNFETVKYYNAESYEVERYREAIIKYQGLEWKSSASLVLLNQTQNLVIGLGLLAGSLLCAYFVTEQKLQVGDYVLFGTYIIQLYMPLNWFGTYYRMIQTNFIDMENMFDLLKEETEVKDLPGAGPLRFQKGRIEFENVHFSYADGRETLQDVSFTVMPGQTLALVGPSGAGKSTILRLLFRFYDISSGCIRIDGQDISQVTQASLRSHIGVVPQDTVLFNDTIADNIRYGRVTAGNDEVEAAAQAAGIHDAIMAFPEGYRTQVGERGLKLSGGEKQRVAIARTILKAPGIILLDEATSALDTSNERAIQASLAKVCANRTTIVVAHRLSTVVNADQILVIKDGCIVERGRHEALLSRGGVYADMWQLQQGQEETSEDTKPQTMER

For `COC(=O)CN1CC(=O)N(c2ccccc2)C1=S`, the percent of DMSO control GFP in assay [1] is 101% (inactive). For the same molecule, the figures for the GFP response vs DMSO in assay [2] and in assay [4] were 106% (inactive) and 100% (inactive), respectively. In addition, the percent response of DMSO control in assay [3] was 97.9% (inactive). The GFP response, % of DMSO in [5] is 95.8% (inactive). In addition, the double positive events in assay [6] was 59.2%. For the same molecule, the vesicle binding response in assay [6] is 171% (inactive). The inhibition was 6.29% (inactive) in assay [7], 9.42% (inactive) in assay [10] and -19% (inactive) in assay [14]. For the same molecule, in [8], the superoxide response (% of plate) is 97.2% (inactive). For the same molecule, the aptamer binding inhibition in [9] was 1% (inactive). Besides, the response in assay [11] is 4.12% (inactive). In [12], the binding (% of control) is 106% (inactive). Further, in [13], the efflux inhibition (fraction of control) is 0.22 (inactive). The differentiation response in assay [15] is 6.26% (inactive).
As to `C[C@H]1C[C@H]2[C@@H]3CCC4=CC(=O)C=C[C@]4(C)[C@@]3(Cl)[C@@H](O)C[C@]2(C)[C@@]1(O)C(=O)CO`, the percent of DMSO control GFP in [1] is 101% (inactive). The GFP response vs DMSO in assay [2] and in assay [4] was 103% (inactive) throughout. The percent response of DMSO control in [3] was 106% (inactive). The GFP response, % of DMSO in assay [5] is 98.8% (inactive). In assay [6], the double positive events is 53.7%. The vesicle binding response in assay [6] was 190% (inactive). Moreover, the results for the inhibition in assay [7], in assay [10] and in assay [14] were 4.42% (inactive), -8.65% (inactive) and 6% (inactive), respectively. In addition, the superoxide response (% of plate) in assay [8] was 85.2% (inactive). Further, in [9], the aptamer binding inhibition is 2% (inactive). Also, in assay [11], the response was 4.84% (inactive). Moreover, in [12], the binding (% of control) is 96.9% (inactive). In addition, in assay [13], the efflux inhibition (fraction of control) was -0.24 (inactive). Further, the differentiation response in [15] is -9.89% (inactive).
Turning to `COC1(C)CC2C(CC1OC(=O)c1cc([N+](=O)[O-])cc([N+](=O)[O-])c1)C2(C)C` (stereo not given), in [1], the percent of DMSO control GFP was 104% (inactive). Further, the figures for the GFP response vs DMSO in assay [2] and in assay [4] were 99.9% (inactive) and 178% (active), respectively. In assay [3], the percent response of DMSO control is 106% (inactive). For the same molecule, the GFP response, % of DMSO in assay [5] is 74.2% (inactive). This molecule also yielded a double positive events in [6] of 52.4%. For the same molecule, the vesicle binding response in assay [6] is 222% (inactive). For the same molecule, the results for the inhibition in assay [7], in assay [10] and in [14] were -3.97% (inactive), -6.29% (inactive) and 9% (inactive), respectively. Moreover, the superoxide response (% of plate) in [8] was 114% (inactive). Also, in assay [9], the aptamer binding inhibition was 5% (inactive). In addition, in assay [11], the response is 3.54% (inactive). The binding (% of control) in assay [12] was 99.3% (inactive). Besides, the efflux inhibition (fraction of control) in assay [13] was -0.35 (inactive). The differentiation response in [15] is -18% (inactive).
On to `CCCC1O[C@@H]2C[C@H]3[C@@H]4CCC5=CC(=O)C=C[C@]5(C)[C@H]4[C@@H](O)C[C@]3(C)[C@]2(C(=O)CO)O1` (stereo not given in full), for which the percent of DMSO control GFP in assay [1] is 100% (inactive). Also, the values for the GFP response vs DMSO in assay [2] and in assay [4] were 108% (inactive) and 100% (inactive), respectively. Also, the percent response of DMSO control in assay [3] was 108% (inactive). Moreover, the GFP response, % of DMSO in assay [5] is 106% (inactive). The same molecule showed a double positive events in assay [6] of 58.8%. Besides, the vesicle binding response in [6] was 217% (inactive). In addition, the inhibition in assay [7] was 4.42% (inactive); in [10], 42.5% (inactive); in assay [14], 0% (inactive). Besides, the superoxide response (% of plate) in assay [8] was 103% (inactive). In assay [9], the aptamer binding inhibition was 4% (inactive). The response in [11] was -0.18% (inactive). For the same molecule, the binding (% of control) in assay [12] was 104% (inactive). For the same molecule, in assay [13], the efflux inhibition (fraction of control) is 0.1 (inactive). Also, the differentiation response in assay [15] is 6.26% (inactive).
For the molecule `O=c1nc2cccc3c2=c(/c1=C(\O)c1ccccc1)c1ccccc1c3=O`, the percent of DMSO control GFP in assay [1] was 102% (inactive). Moreover, the GFP response vs DMSO is 102% (inactive) in [2] and 96.4% (inactive) in [4]. For the same molecule, the percent response of DMSO control in assay [3] was 105% (inactive). For the same molecule, the GFP response, % of DMSO in assay [5] is 99.3% (inactive). In assay [6], this molecule came in with a double positive events of 47.4%. Further, in [6], the vesicle binding response was 175% (inactive). Moreover, the inhibition in assay [7] was -23.6% (inactive); in assay [10], 17.9% (inactive); in assay [14] it was 9% (inactive). The superoxide response (% of plate) in [8] was 99.9% (inactive). Also, in assay [9], the aptamer binding inhibition was 8% (inactive). Moreover, the response in assay [11] was 1.67% (inactive). The binding (% of control) in assay [12] was 91% (inactive). For the same molecule, the efflux inhibition (fraction of control) in assay [13] was -0.16 (inactive). In addition, in assay [15], the differentiation response is -6.66% (inactive).

As usually defined, the inhibition is the drop in the measured response relative to a control, in per cent.
